The values that follow come from the supplement of paper PMC7184167.

SMILES strings stand for the structures. Structures can show the parent of a compound that is named as a salt.

The test system of the assay is replication-induced senescent mouse newborn dermal fibroblasts (NBF). In words: relative cell viability of senescent cells (fraction); higher = less killing of senescent cells. The note with it: 1 µM; 3 days. On the procedure: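 Replication-induced senescent newborn mouse skin fibroblasts (NBFs) in 24-well plates were treated with a Selleck FDA-approved drug library at 1 µM for 3 days.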
Regarding `Cn1cnc2c(F)c(Nc3ccc(Br)cc3Cl)c(C(=O)NOCCO)cc21` [Selumetinib (AZD6244)], the relative cell viability was 0.897.

The compound `CCCC(CCC)C(=O)O` [Divalproex Sodium] yielded a relative cell viability of 1.11.

Take `C#C[C@]1(O)CC[C@H]2[C@@H]3CCc4cc(O)ccc4[C@H]3CC[C@@]21C` [Ethinyl Estradiol]: the relative cell viability was 0.86.

Compound `CC(C(=O)O)c1cccc(Oc2ccccc2)c1` (centres undefined) [Fenoprofen Calcium] had a relative cell viability of 1.13.

In turn, `CS(=O)(=O)c1ccc(C(=O)Nc2ccc(Cl)c(-c3ccccn3)c2)c(Cl)c1` [Vismodegib (GDC-0449)] had a relative cell viability of 0.521.

Turning to `Cn1c(=O)c2[nH]cnc2n(C)c1=O` [Aminophylline], the relative cell viability was 0.98.

Compound `O=C(O)CSCC(=O)NC1CCSC1=O` (centres undefined) [Erdosteine] registered a relative cell viability of 0.979.

With `COC(=O)N[C@H](C(=O)N1CCC[C@H]1c1ncc(-c2ccc(-c3ccc(-c4cnc([C@@H]5CCCN5C(=O)[C@@H](NC(=O)OC)C(C)C)[nH]4)cc3)cc2)[nH]1)C(C)C`, the relative cell viability is 0.545.

`Nc1ncnc2c1ncn2[C@@H]1O[C@H](CO)[C@@H](O)[C@@H]1O` [Vidarabine] yielded a relative cell viability of 0.744.

`Nc1cccc2c1C(=O)N(C1CCC(=O)NC1=O)C2=O` (centres undefined) [Pomalidomide] came in with a relative cell viability of 1.19.

With `CC(=O)OCC(=O)NCCCOc1cccc(CN2CCCCC2)c1` [Roxatidine Acetate HCl], the relative cell viability worked out at 0.897.

`Nc1ccc(S(N)(=O)=O)cc1` [Sulfanilamide] showed a relative cell viability of 0.91.

For `CCC(C)(C)c1ccc(CC(C)CN2C[C@@H](C)O[C@@H](C)C2)cc1` (some centres undefined) [Amorolfine HCl], the relative cell viability was 1.09.

Compound `COc1cc2nc(N3CCN(C(=O)c4ccco4)CC3)nc(N)c2cc1OC` [Prazosin HCl] registered a relative cell viability of 0.927.
